In the library only some 19% were active in any assay of this set; here they are far more common.
DT40 TDP1 CPT = DT40-hTDP1 cell growth loss with CPT; chicken DT40 Tdp1-/-;hTDP1 cells + 20 nM CPT, ATP luminescence, 48 h; Potency, µM (top dose mostly 46.2 µM), for the others: at the highest dose activity change, negative = growth inhibition, usual class: inhibitors; actives 12% (n = 420,000); note: potency is the fitted concentration of half-maximal effect; nearly all actives have a fitted effect of over 55% in size
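Chicken DT40 Tdp1-/- cells stably complemented with human TDP1 were seeded at 400 cells/well in medium containing 20 nM camptothecin, exposed to pin-transferred compounds, and grown at 37 °C for at least 48 hr. Viability was read as ATP luminescence.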
ELG1 DNA repair = ELG1-dependent DNA repair inhibition; Potency, µM (titrated, usually from 46.1 µM), without a hit: at the highest dose activity change, negative = inhibition, hits mostly inhibitors; actives 2.3% (n = 330,000); HEK293T ELG1-luciferase reporter, luminescence, 16 h; DNA damage induced by 5-fluorouridine; note: potency is the fitted concentration of half-maximal effect; nearly all actives have a fitted effect of over 55% in size
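HEK293T cells expressing luciferase-tagged ELG1 (2,000/well) received 5-Fluorouridine plus compound or DMSO for 16 hr at 37 °C. Luciferase was read by ONE-Glo luminescence after 30 min at room temperature.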
TDP1 block = blocks human tyrosyl-DNA phosphodiesterase 1; recombinant TDP1, AlphaScreen DNA substrate cleavage; Potency, µM (titrated, usually from 130 µM), without a hit: at the top dose activity change, negative = inhibition, most hits filed as inhibitors; Q9NUW8; actives 0.28% (n = 350,000); note: potency is the fitted concentration of half-maximal effect; nearly all actives have a fitted effect of over 40% in size
Target sequence (Q9NUW8 whole entry, looked up): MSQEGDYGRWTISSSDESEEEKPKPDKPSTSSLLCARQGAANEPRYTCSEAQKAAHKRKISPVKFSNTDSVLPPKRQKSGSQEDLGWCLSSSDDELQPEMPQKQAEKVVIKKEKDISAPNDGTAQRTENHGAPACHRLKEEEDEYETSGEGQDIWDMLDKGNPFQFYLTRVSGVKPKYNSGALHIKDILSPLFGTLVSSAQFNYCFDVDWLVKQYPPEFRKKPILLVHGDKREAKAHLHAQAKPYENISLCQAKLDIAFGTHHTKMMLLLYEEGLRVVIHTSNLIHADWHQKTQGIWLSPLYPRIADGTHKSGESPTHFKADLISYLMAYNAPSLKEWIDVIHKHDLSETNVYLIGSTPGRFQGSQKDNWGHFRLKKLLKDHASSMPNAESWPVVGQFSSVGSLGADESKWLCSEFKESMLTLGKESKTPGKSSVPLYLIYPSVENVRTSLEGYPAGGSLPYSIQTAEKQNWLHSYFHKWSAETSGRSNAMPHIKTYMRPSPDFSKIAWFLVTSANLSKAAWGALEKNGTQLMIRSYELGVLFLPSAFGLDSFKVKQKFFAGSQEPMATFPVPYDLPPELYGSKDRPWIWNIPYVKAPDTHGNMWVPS
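Compounds were preincubated with Tdp1 (1 nM final) for 15 min at room temperature before substrate (15 nM final) started a 5 min reaction; beads (10 ug/ml final) were then added for 10 min before AlphaScreen detection.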
TDP1 cell noCPT = qHTS for Inhibitors of human tyrosyl-DNA phosphodiesterase 1 (TDP1): qHTS in cells in absence of CPT | DT40 Tdp1-/- hTDP1 cells, no CPT, ATP luminescence, 48 h | Potency, µM (highest dose often 46.2 µM), inactives show top-dose activity change, negative = growth inhibition, actives largely listed as inhibitors | actives 15% (n = 420,000) | AID 686978, 2013; note: potency is the fitted concentration of half-maximal effect; nearly all actives have a fitted effect of over 55% in size
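Readout: luminescence from CellTiter-Glo after 30 min in the dark at RT. Cells: DT40 Tdp1-/- with stable hTDP1, 400/well. Exposure: compounds alone, ≥48 hr, 37 °C.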
Giardia killer = Giardia lamblia killing; Giardia lamblia trophozoite viability; activity change, % at 7.66 µM, hits read low; AID 540267; actives 0.15% (n = 340,000); in the data active = activity change below about -80%; inconclusive = between about -30% and that limit;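 note: parasites exposed to compound for two days anaerobically before the ATP read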
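Killing of trophozoites was scored by loss of ATP luminescence after a 48 hrs anaerobic exposure to compounds at 37 deg C, using 100 cells per well.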
IL-1B inflam inh = inhibitors of inflammasome signaling (IL-1 beta secretion); THP-1 LPS/ATP IL-1B secretion, AlphaLISA, 16 h; active compounds read low; activity change, % at 57.5 µM; actives 4.7% (n = 360,000); AID 743279; in the data active = activity change below about -50%; inconclusive = mostly about -30% to -49%
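Secreted IL-1B measured by AlphaLISA bead assay after 16 h compound exposure of THP-1 cells; compounds (final up to 57.5 uM) added 1 h before LPS (250 ng/mL) and ATP (1.25 mM) stimulation; lower signal means less secretion.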
* hit, by the source's call; i = inactive; ? = inconclusive; / = no result shown; [ ] = remark or other dose. Unless noted, calls come from the whole dose curve; as a rule, active = well fitted curve in the direction sought with a large enough effect; inconclusive = small, poorly fitted or top-dose-only effect, or another doubt; inactive = no such curve, though single readings can be large; an effect the other way counts as inactive or inconclusive. % is set by controls: 0 for no effect and ±100 for the full control effect.

SMILES | DT40 TDP1 CPT | ELG1 DNA repair | TDP1 block | TDP1 cell noCPT | Giardia killer | IL-1B inflam inh
COCCNC(=O)CSc1ccc(Cl)cc1 | 16% | -3% | 0% | -15% | -10 | 0
COc1cc(-c2nnc(COC(=O)CSc3cc(C)c4ccccc4n3)o2)cc(OC)c1OC | -25% | ? | 5% | -15% | -14 | -1
Cn1c(-c2ccc3c(c2)OCO3)cnc1NCc1cccc(O)c1 | -19% | 4% | -13% | ? | -7 | -20
COc1cc2ccccc2cc1C(=O)N(CCN(C)C)c1nc2c(C)cccc2s1 | 16µM* | -7% | 15% | 23µM* | -4 | -61*
CS(=O)(=O)c1ncc(N(Cc2ccccc2)Cc2ccco2)c(C(=O)Nc2cccc(C(F)(F)F)c2)n1 | ? | / | -2% | ? | / | /
Cc1nnc(SCCn2c(N3CCN(Cc4ccccc4)CC3)nc3c2c(=O)[nH]c(=O)n3C)s1 | -4% | ? | 0% | -20% | -9 | 15
Clc1ccc2nc(C(Cl)(Cl)Cl)[nH]c2c1 | 0% | / | / | 3% | / | -2
COc1ccc(CCNC(=O)CSC2=NS(=O)(=O)c3cc(F)ccc3N2)cc1OC | -11% | / | / | ? | / | ?
CC(=O)c1c(C)[nH]c(C(=O)OCc2ccc(F)cc2Cl)c1C | 15µM* | 9.2µM* | 9% | 13µM* | 13 | 26
O=C(c1cccc([N+](=O)[O-])c1)c1ccc2[nH]c(=O)[nH]c2c1 | -2% | 28% | 5% | -20% | -20 | -23
O=C(O)c1nn(CCSc2ccccc2F)c(=O)c2ccccc12 | ? | ? | 6% | ? | 9 | 32
CC1CC(C)CN(C(=O)c2ccc3ccccc3c2)C1 (stereo not given) | ? | 14% | 0% | ? | -13 | -51*
Cc1c(-c2ccccc2)c(=O)oc2c(CN3CCOCC3)c(O)ccc12 | ? | / | 0% | ? | / | /
CCOC(=O)N1CCN(C(=O)c2ccc(S(=O)(=O)Nc3ccccc3)cc2)CC1 | 12µM* | -11% | 1% | ? | -15 | 37
COc1ccc(-c2csc(N(CC3CCCO3)C(=O)c3ccccc3)n2)cc1 (stereo not given) | ? | 8.2µM* | -11% | ? | 7 | 26
CCO/C(C)=N/n1c2nc3ccccc3nc2c2c(=O)n(Cc3ccccc3Cl)c(C)nc21 | ? | -6% | -2% | 26µM* | 13 | ?
CCOc1ccc2oc(C(=O)O)c(C)c2c1 | 10% | ? | 5% | -5% | 16 | -10
Cc1nn(-c2ccccc2)c(N2CCCC2)c1/C=N/O | ? | -21% | 4% | ? | 2 | 0
Cc1cc(C)cc(NC(=O)c2cc(S(=O)(=O)N3CCC(C)CC3)cn2C)c1 | -14% | / | 1% | -18% | / | /
O=C(CCS(=O)(=O)c1nc(-c2cccs2)cc(C(F)(F)F)n1)Nc1ccc(Br)cc1 | 5.2µM* | / | 6% | 3.7µM* | / | /
CCc1ccc(CN(C)C(C)C(=O)NCc2ccccc2)cc1 (stereo not given) | ? | -14% | / | 7.3µM* | 14 | -1
CCOc1ccccc1NC(=O)CSc1nc2c(c(=O)[nH]1)CCC2 | -3% | / | 9% | ? | / | /
O=C1COc2ccc(C(=O)CSc3nc4ccccc4c(=O)n3-c3ccc(Cl)c(Cl)c3)cc2N1 | 23µM* | -8% | 5% | ? | -10 | 84
CNC(=S)N1CCN(c2nc(-c3ccc(Cl)cc3)cs2)CC1 | ? | -6% | / | 21µM* | 9 | -57*
O=C(NCc1cc(C(F)(F)F)ccc1Cl)c1cccc2c1C(=O)c1ccc(N3CCOCC3)cc1S2(=O)=O | 18µM* | ? | -3% | 21µM* | 0 | 9
SMILES | DT40 TDP1 CPT | ELG1 DNA repair | TDP1 block | TDP1 cell noCPT | Giardia killer | IL-1B inflam inh
Cc1ccc(NC(=O)c2cc(-c3cccs3)on2)cc1 | ? | ? | 1% | ? | 10 | -24
Cc1ccc(C(=O)c2c(N)c(-c3nc(-c4ccc5c(c4)OCO5)cs3)c3ccccn23)cc1C | -10% | / | 0% | -26% | / | /
CC(C)(C)C(c1nc2ccccc2[nH]1)n1c(-c2cccc(S(C)(=O)=O)c2)nc2ccccc21 (stereo not given) | 10µM* | / | / | 13µM* | / | ?
Cc1ccn2c(Nc3ccc4c(c3)OCCO4)c(-c3ccccc3O)nc2c1 | ? | / | 2%[12.3 µM] | ? | / | /
O=c1cc(N2CCN(c3ccc(F)cc3)CC2)[nH]c(=O)n1Cc1ccc(F)cc1 | 9.2µM* | ? | 0% | 8.2µM* | -7 | 12
O=C(c1cc(C2CC2)nc2ccc(Br)cc12)N1N=C(C(F)F)CC1(O)C(F)F (stereo not given) | 16µM* | -4% | -6% | 16µM* | 12 | ?
O=C(NC(NC(=S)Nc1c(Cl)cccc1Cl)C(Cl)(Cl)Cl)c1cccc([N+](=O)[O-])c1 (stereo not given) | 21µM* | ? | 8% | 12µM* | -12 | -26
COc1nccnc1NS(=O)(=O)c1ccc(NCc2ccccc2O)cc1 | 1% | -4% | 7% | -8% | 5 | 18
Cc1cc(C)nc(N2CCN(c3ncnc4c3cnn4Cc3ccc(Cl)cc3Cl)CC2)n1 | ? | -16% | 8% | 3.7µM* | -2 | 3
Cc1cccc(-n2cc(-c3ccccc3)nc2SCC(=O)Nc2ccccc2Cl)c1 | ? | / | 4% | ? | / | /
CCCCN(Cc1cc2ccccc2[nH]c1=O)S(=O)(=O)c1ccc(C)cc1 | ? | ? | / | 23µM* | 1 | -12
COC(=O)C1=CN(c2ccc(F)cc2)C=C(C(=O)OC)C1c1ccc([N+](=O)[O-])cc1 | ? | -13% | 8% | ? | 14 | 13
Cc1cccc(-n2ncc3c2CCCC3NC(=O)CN2CCOC2=O)c1C (stereo not given) | -1% | 7% | 1% | 8% | 10 | 16
CC(C)[C@@H](CC(=O)N[C@@H]1CCCC[C@H]1C(=O)N[C@H](CC(=O)N[C@@H](CCC(=O)O)CC(=O)O)Cc1c[nH]c2ccccc12)NC(=O)C[C@H](Cc1ccccc1)NC(=O)[C@@H]1CNCC[C@H]1N | / | / | 3% | / | / | /
